Bioassay records (PubChem BioAssay)
Shown are actives, neighbours in structure and some others; about 19% of the full set was active somewhere.
TGFb inhibitor = TGF-b pathway inhibition | AID 588855 | 410,000 compounds, 1.2% hits | Potency, µM (series often up to 46.1 µM), without a hit: top-dose activity, negative = inhibition, usual class: inhibitors | HepG2 CAGA-GFP TGF-b/SMAD3 reporter, GFP fluorescence, 18 h; TGF-beta stimulated, 500 pg/mL final; further: potency means the concentration at half of the fitted maximal effect; on the % scale 0 is the no-effect control and ±100 the full control effect; nearly all actives have a fitted effect of over 65% in size
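Cell-based qHTS in HEPG2 carrying a CAGA-GFP Smad reporter; compounds added before 500 pg/mL final TGF-beta, 18 h incubation at 37 degrees C, GFP fluorescence quantified per cell by imaging cytometry.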
ASM inhibitor = human S-ASM enzyme inhibition. AID 504937. placental ASM, HMU-PC fluorogenic substrate, 60 min. Potency, µM (highest dose often 57.5 µM), for inactives: at the highest dose activity change, negative = inhibition, hits mostly inhibitors. 340,000 compounds, 0.006% hits; further: potency means the concentration at half of the fitted maximal effect
Target sequence (P17405 47-631 limits assumed): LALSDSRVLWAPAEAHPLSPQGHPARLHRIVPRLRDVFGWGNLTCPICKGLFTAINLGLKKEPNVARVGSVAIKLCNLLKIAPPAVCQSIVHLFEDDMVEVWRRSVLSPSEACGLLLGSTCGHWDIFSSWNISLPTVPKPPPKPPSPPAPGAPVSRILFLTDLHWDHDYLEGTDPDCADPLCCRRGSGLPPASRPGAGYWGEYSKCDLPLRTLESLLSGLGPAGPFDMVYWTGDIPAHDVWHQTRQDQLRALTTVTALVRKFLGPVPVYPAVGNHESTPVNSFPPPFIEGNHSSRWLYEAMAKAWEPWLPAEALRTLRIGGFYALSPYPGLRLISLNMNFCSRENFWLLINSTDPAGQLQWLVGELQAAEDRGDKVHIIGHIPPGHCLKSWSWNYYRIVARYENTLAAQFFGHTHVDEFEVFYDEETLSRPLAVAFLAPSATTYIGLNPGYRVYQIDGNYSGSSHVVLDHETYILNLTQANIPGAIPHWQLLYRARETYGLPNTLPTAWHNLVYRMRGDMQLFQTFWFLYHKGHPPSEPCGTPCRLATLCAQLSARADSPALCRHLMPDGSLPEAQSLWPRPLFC
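Steps: dispense placental human ASM, pin compound, wait 10 min at room temperature, add HMU-PC0 substrate at 9 uM final, incubate 60 min at 37 °C, add stop solution raising pH to 10, read fluorescence.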
DT40 TDP1 CPT = DT40-hTDP1 cell growth loss with CPT; chicken DT40 Tdp1-/-;hTDP1 cells + 20 nM CPT, ATP luminescence, 48 h; Potency, µM (highest dose often 46.2 µM), without a hit: at the highest dose activity change, negative = growth inhibition, most hits filed as inhibitors; 420,000 compounds, 12% hits; further: potency means the concentration at half of the fitted maximal effect; on the % scale 0 is the no-effect control and ±100 the full control effect; nearly all actives have a fitted effect of over 55% in size
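Chicken DT40 Tdp1-/- cells complemented with human TDP1, 400 cells/well, exposed to compounds plus 20 nM camptothecin for at least 48 h at 37 C; viability read as ATP content by CellTiter-Glo luminescence.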
TDP1 cell noCPT = qHTS for Inhibitors of human tyrosyl-DNA phosphodiesterase 1 (TDP1): qHTS in cells in absence of CPT. DT40 Tdp1-/- hTDP1 cells, no CPT, ATP luminescence, 48 h. Potency, µM (top dose mostly 46.2 µM), for the others: top-dose activity change, negative = growth inhibition, actives largely listed as inhibitors. 420,000 compounds, 15% hits. AID 686978, 2013; further: potency means the concentration at half of the fitted maximal effect; on the % scale 0 is the no-effect control and ±100 the full control effect; nearly all actives have a fitted effect of over 55% in size
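A cellular qHTS used chicken DT40 cells lacking endogenous Tdp1 but carrying stably transfected human TDP1. Compounds were applied without camptothecin, and cell growth kinetics were judged by ATP-dependent luminescence after ≥48 hr.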
HepG2 tox-1 = counter-screen for TGF-b inhibitors: cytotoxicity in HepG2 cells | HepG2 CAGA-GFP viability, ATP luminescence, 18 h | Potency, µM (doses to about 46.1 µM), without a hit: at the top dose activity change, negative = cytotoxicity, usual class: cytotoxic | 410,000 compounds, 0.76% hits | AID 588856; further: potency means the concentration at half of the fitted maximal effect
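CellTiter-Glo luminescence gave cytotoxicity after 18 hours at 37 degrees C. The cells were HepG2 CAGA-GFP in 1% FBS DMEM, stimulated with 500 pg/mL TGF-beta after compound addition. %Activity was normalised to no-cell wells (complete cell-killing) and DMSO (no toxicity), and curves were fitted and classified.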
IL1B secr inh = inhibitors of inflammasome signaling (IL-1 beta secretion). 360,000 compounds, 4.7% hits. THP-1 LPS/ATP IL-1B secretion, AlphaLISA, 16 h; active compounds read low. activity change, % at 57.5 µM; in the data active means activity change below about -50%; inconclusive means mostly about -30% to -49%; further: on the % scale 0 is the no-effect control and ±100 the full control effect
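Secreted IL-1B measured by AlphaLISA bead assay after 16 h compound exposure of THP-1 cells; compounds (final up to 57.5 uM) added 1 h before LPS (250 ng/mL) and ATP (1.25 mM) stimulation; lower signal means less secretion.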
TGFb CAGA inh = confirmation of TGF-b signaling inhibitors in HepG2 reporter cells; shares compounds with TGFb inhibitor; HepG2 CAGA-GFP TGF-b reporter, GFP fluorescence, 18 h; cells stimulated with TGF-beta, 500 pg/mL; Potency, µM (highest dose often 46.1 µM), without a hit: at the top dose activity, negative = inhibition, usual class: inhibitors; 1,600 compounds, 63% hits; AID 720534; further: potency means the concentration at half of the fitted maximal effect; on the % scale 0 is the no-effect control and ±100 the full control effect; nearly all actives have a fitted effect of over 65% in size
HepG2 tox-2 = toxic to HepG2 cells in TGF-b counterscreen. HepG2 CAGA-GFP viability, ATP luminescence, 18 h; cells stimulated with TGF-beta, 500 pg/mL. shares compounds with TGFb inhibitor. Potency, µM (series often up to 46.1 µM), for inactives: at the top dose activity, negative = cytotoxicity, actives largely listed as inhibitors. 1,600 compounds, 27% hits. AID 720535; further: potency means the concentration at half of the fitted maximal effect; on the % scale 0 is the no-effect control and ±100 the full control effect; nearly all actives have a fitted effect of over 70% in size
TGFb CCL64 inh = TGF-b inhibition, CCL64 orthogonal assay; shares compounds with TGFb inhibitor; CCL64 CAGA-GFP reporter, TGF-b stimulated, GFP fluorescence, 18 h; Potency, µM (titrated, usually from 46.1 µM), inactives show at the top dose activity, negative = inhibition, usual class: inhibitors; 1,600 compounds, 41% hits; AID 720536; further: potency means the concentration at half of the fitted maximal effect; nearly all actives have a fitted effect of over 65% in size
TGFb COP inh = TGF-b inhibition validated with COP promoter. shares compounds with TGFb inhibitor. HepG2 COP-GFP TGF-b reporter, GFP fluorescence, 18 h; cells stimulated by added recombinant TGF-beta. Potency, µM (top dose mostly 46.1 µM), for the others: at the top dose activity, negative = inhibition, usual class: inhibitors. 1,600 compounds, 3% hits. AID 720537; further: potency means the concentration at half of the fitted maximal effect; nearly all actives have a fitted effect of over 70% in size
Starred values were filed as active, the others as inactive; i = inactive; u = inconclusive; x = not tested or not shown; [ ] = dose if it differs, or a comment. Unless noted, the call rests on the fitted dose curve; in most records, active means well fitted curve in the direction sought with a large enough effect; inconclusive means small, poorly fitted or top-dose-only effect, or another doubt; inactive means no such curve, though single readings can be large; an effect the other way counts as inactive or inconclusive.

SMILES | TGFb inhibitor | ASM inhibitor | DT40 TDP1 CPT | TDP1 cell noCPT | HepG2 tox-1 | IL1B secr inh | TGFb CAGA inh | HepG2 tox-2 | TGFb CCL64 inh | TGFb COP inh
C[S+](CC[C@H](N)C(=O)O)C[C@H]1O[C@@H](n2cnc3c(N)ncnc32)[C@H](O)[C@@H]1O (stereo partly specified) | 4% | 0% | u | u | 12% | -1 | x | x | x | x
COc1ccc(CCn2c(O)c(C=Nc3cccc(F)c3)c(=O)[nH]c2=O)cc1OC | -9% | -2% | u | -26% | -14% | 18 | x | x | x | x
CCOc1ccc(-n2c(-c3cccs3)nc3ccccc3c2=O)cc1 | 2% | 0% | u | u | -9% | 22 | x | x | x | x
NC(=Nc1ccccc1)Nc1ccccc1 | 8.9µM* | 5% | u | u | -8% | 21 | 9.2µM* | u | u | 44%
Nc1ncnc2c1ccn2[C@@H]1O[C@H](CO)[C@@H](O)[C@H]1O | 0.45µM* | -4% | 0.021µM* | 0.15µM* | 1µM* | -110* | 0.58µM* | 0.92µM* | 0.82µM* | 45%
CC(=O)OC1(C)CC(C)C(=O)C(C(O)CC2CC(=O)NC(=O)C2)C1 (stereo unspecified) | -92% | -1% | 0.18µM* | 0.21µM* | -33% | -109* | 0.052µM* | 0.13µM* | 0.021µM* | 5%
Oc1ccccc1-[n+]1c(-c2ccccc2)cc(-c2ccccc2)c(O)c1-c1ccccc1 | 11µM* | 2% | u | u | -26% | 4 | u | u | 23µM* | -4%
CCC(C)(C)NC(=O)Cn1c(=O)oc2cc(S(=O)(=O)N3CC(C)CC(C)C3)ccc21 (stereo unspecified) | -9% | 1% | u | -19% | 2% | -23 | x | x | x | x
CCOC(=O)c1c(C)n(Cc2ccccc2)c2ccc(OCC(O)Cn3nc(C)cc3C)cc12 (stereo unspecified) | 14µM* | u | u | u | -10% | u | 21µM* | u | 15µM* | 40%
CC1=CC2OC3CC4OC(=O)C=CC=CC(C(C)O)OCC(O)C(C)CC(=O)OCC2(CC1O)C4(C)C31CO1 (stereo unspecified) | -107% | 1% | 0.013µM* | 0.021µM* | 4% | -116* | 0.041µM* | x | 0.029µM* | -1%
O=C1NCN(c2ccccc2)C12CCN(C(c1cc3ccccc3o1)c1nnnn1C1CCCCC1)CC2 (stereo unspecified) | 10µM* | x | u | u | -111% | u | 18µM* | u | 23µM* | u
COc1ccc(S(=O)(=O)N2c3ccc(F)cc3CCC2C)cc1 (stereo unspecified) | 6.3µM* | -1% | 0.92µM* | 0.58µM* | -28% | 53 | 4.1µM* | -7% | 5.8µM* | -16%
NC(=S)c1cn(C2OC(CO)C(O)C2O)c2ncnc(N)c12 (stereo unspecified) | 0.32µM* | 10% | 0.13µM* | 0.16µM* | -37% | -100* | 0.26µM* | 0.16µM* | 0.46µM* | 44%
COc1ccc(-c2nn(-c3ccccc3)cc2C(=O)N2c3ccc(C)cc3C3CN(C)CCC32)cc1 (stereo unspecified) | 10µM* | -1% | u | 26µM* | -42% | u | -7% | -25% | u | 8%
c1ccc2c(CN3CCCCCCC3)c[nH]c2c1 | u | 5% | 0.65µM* | 1.5µM* | -26% | 15 | 21µM* | 23µM* | 8.2µM* | -4%
COC(=O)C1=C(c2ccc(F)cc2OCc2ccccc2)C[C@@H]2CC[C@H]1N2C(=O)NCc1ccc(N(C)C)cc1 | -8% | -10% | u | u | -2% | u | x | x | x | x
C[C@@H]1C[C@@H](O)[C@@]2(O)[C@]13CC(=O)OC[C@]2(C)[C@@](C)(O)C(=O)C3 | x | x | -22%[9.04 µM] | -20%[9.04 µM] | x | x | x | x | x | x
CCn1c(P(C)(=O)O)nc2cc(NC(=O)c3ccccc3F)ccc21 | -6% | 0% | -2% | 5% | -3% | 0 | x | x | x | x
CC1CN(C(=O)CCC(=O)N2CCC3(CC2)OCCO3)c2cc(Cl)ccc2O1 (stereo unspecified) | 1% | 2% | -29% | 4% | -8% | 12 | x | x | x | x
CCC1(OC(=O)CN)C(=O)OCc2c1cc1n(c2=O)Cc2cc3ccccc3nc2-1 (stereo unspecified) | 2.2µM* | i | 0.16µM* | 0.065µM* | -20% | -98* | 1.2µM* | 0.58µM* | 2.3µM* | 9%
O=C1CCCC2[C@@H]3CCCN4CCC[C@@H](CN12)C34 (stereo partly specified) | x | x | -3% | 3% | x | x | x | x | x | x
Nc1ccc(N=Nc2ccccc2)cc1 | -9% | u | -9% | u | -5% | -13 | x | x | x | x
CC(C)c1ccc(N2C(=O)NC(=O)/C(=C\C=C\c3ccco3)C2=O)cc1 | 10µM* | -12% | u | u | 1% | -100* | 4.1µM* | 7.3µM* | 5.8µM* | 34%
CC1=CC2OC3CC4OC(=O)C=CC=CC(=O)OCCC(C)C(O)C(=O)OCC2(CC1O)C4(C)C31CO1 (stereo unspecified) | -119% | 1% | 0.15µM* | 0.16µM* | -3% | -98* | 0.012µM* | x | 0.0046µM* | 10%
